Source: PubChem (several laboratories)
Hits are enriched below; roughly 3.9% of the tested compounds scored in any of these assays.
HIF-2a block – HIF-2a inhibition | AID 624352 | hit rate 0.72% among 360,000 | inhibition, % at 18.8 µM | 786-0 RCC cells HIF-2a reporter, luciferase luminescence, overnight;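 active = inhibition of the luminescence signal of 40% or more relative to plate controls, in a single-dose primary screen at 18.75 µM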
aSyn 5UTR inh – MLPCN primary screen, SNCA 5' untranslated region; alpha-synuclein 5'UTR reporter, inhibitor activity; inhibition, % (tested at 7.5 µM); hit rate 0.82% among 300,000; AID 1813; in the data active = inhibition above about 60%;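 note: H4 neuroglioblastoma cells stably carrying SNCA 5'UTR luciferase fusion; 0% = DMSO wells and 100% = positive control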
TROY signal inh – inhibitors of TROY-dependent NF-kB signaling; Q293 LMP1-TROYcd NF-kB luciferase reporter, 4 h; inhibition, % at 10 µM; hit rate 0.98% among 360,000; AID 1347056;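 active = compounds whose plate-normalised and pattern-corrected inhibition of the luciferase reporter signal at the single screening dose is 50% or more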
TWEAK Fn14 block – blocks TWEAK-Fn14 interaction in a reporter cell assay | hit rate 2% among 360,000 | inhibition, % at 10 µM | AID 1159606 | TWEAK-stimulated Fn14 reporter cells, luciferase luminescence, 8 h; in the data active = inhibition above about 50%
TRAIL sens C8 – sensitizes caspase-8 expressing cells to TRAIL; NB7+C8 cells + TRAIL, ATPlite viability luminescence; AID 624354; inhibition (viability loss, TRAIL sensitization), % at 10 µM; hit rate 1% among 360,000;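 active = compounds causing at least 50% loss of cell viability in the single-dose screen, relative to plate controls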
HSP90 inh – inhibitors of HSP90 luciferase refolding in rabbit reticulocyte lysate | luciferase refolding luminescence, 3 h | inhibition, % at 5.6 µM | hit rate 0.91% among 290,000;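 active = inhibition above the screen-wide mean plus 3 SD, computed separately per campaign, cut at about 16% in these data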;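 note: 0% = DMSO wells and 100% = 60 µM geldanamycin wells; inhibitors lower the luminescence because luciferase stays unfolded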
* hit, by the source's call; ? = inconclusive; nt = not tested or not shown.

SMILES	HIF-2a block	aSyn 5UTR inh	TROY signal inh	TWEAK Fn14 block	TRAIL sens C8	HSP90 inh
C=CCOC(=O)/C(=C\c1ccccc1)NC(=O)c1ccc(C)cc1	-233.9	-175.1	50.9*	15.6	2.9	3.2
Cc1ccc(C(=O)N2CCN(c3ccc(NC(=O)c4ccc5c(c4)OCCO5)cc3)CC2)cc1	12.8	30.5	57.5*	75.6*	34.7	0.6
CCOC(=O)c1ccc(N/C=C/C(=O)c2ccc(OC)c(OC)c2)cc1	-0.2	12.8	4.2	-13.1	18.1	0.2
CCOc1ccccc1Nc1nnc(SCC(=O)N(C)C2CCS(=O)(=O)C2)s1 (configuration not stated)	3.7	nt	12.2	0.7	-15.9	nt
COc1ccccc1NS(=O)(=O)c1cc([N+](=O)[O-])ccc1N/N=C/c1c[nH]c2ccccc12	-32.6	0.4	52.4*	55.6*	10.0	1.8
[N-]=[N+]=NC(c1ccccc1)C(NC(=O)c1cc(C(F)(F)F)cc(C(F)(F)F)c1)c1ccccc1 (configuration not stated)	5.2	nt	27.2	28.6	33.2	nt
CC(C)C[C@H]1CN(CCCC[C@H]2CNC(=O)C(=O)N2CCc2ccc(O)cc2)C(=O)C(=O)N1CCc1ccccc1	-0.7	nt	11.0	-0.4	-10.4	nt
O=C(Nc1nc(-c2ccccc2)cs1)C1CCCN(S(=O)(=O)c2ccccc2)C1 (configuration not stated)	9.6	17.3	46.0	88.0*	18.1	4.6
COc1ccc(Br)c(Cn2c(C)c(C(=O)NCc3ccc4c(c3)OCCO4)sc2=O)c1	7.9	nt	31.4	-2.9	-4.3	nt
CCCCCC(=O)N[C@@H](c1ccccc1)[C@@H](O)C(=O)O[C@H]1C[C@@]2(O)[C@@H](OC(=O)c3ccccc3)C3[C@](C)(C(=O)[C@H](OC(C)=O)C(=C1C)C2(C)C)[C@@H](O)C[C@H]1OC[C@@]31OC(C)=O (some centres not stated)	22.7	87.2*	-7.9	35.6	21.6	-0.7
O=C1c2ccccc2NC(c2ccc(O)cc2)N1/N=C/c1ccc(O)cc1 (configuration not stated)	-162.0	-122.2	-69.7	-14.4	9.4	6.2
O=C1NC[C@H](CCCCN2CCN(CCc3ccccc3)C(=O)C2=O)N(CCC2CCCCC2)C1=O	12.4	nt	0.6	2.9	-1.0	nt
Cn1cc(C=O)c(-c2ccc3c(c2)OCCCO3)n1	-57.4	-52.4	25.0	70.9*	-4.1	2.3
COc1cccc(N2CCN(C(=O)c3ccc(CS(=O)Cc4ccc(C)cc4)o3)CC2)c1 (configuration not stated)	20.9	14.3	10.8	-10.2	-7.0	-5.5
CCOC(=O)c1cnc(-n2nc(C)cc2C)nc1NNc1nc(-c2ccccc2)cc(-c2ccccc2)n1	18.3	81.7*	14.2	-2.0	40.8	-7.7
O=C(COc1ccc(Cl)cc1Cl)NC(=O)NC1CCCC1	-346.8	nt	-28.9	-53.1	-1.3	nt
COC(=O)c1sc(NC(=O)c2cc(-c3ccccc3)nc3ccccc23)c(C#N)c1C	-5.9	26.8	51.5*	35.5	52.2*	3.9
Cc1ccc(C(=O)N2C(=O)C(c3ccccc3)Oc3ccccc32)cc1 (configuration not stated)	-4.5	92.8*	32.9	31.8	-12.1	-0.8
CCOC(=O)c1sc(Nc2nc(C)cc(C)n2)nc1C	-26.1	84.1*	9.7	19.3	14.8	0.8
CSCC[C@H](NC(=O)C1CCN(S(=O)(=O)c2ccc(C)cc2C)CC1)c1nc2ccccc2[nH]1	5.0	nt	-14.0	-5.0	7.5	nt
Cc1c(C(=O)NC2CC(C)(C)NC(C)(C)C2)oc2c(Cl)cccc12	8.5	nt	-14.6	12.1	-4.1	nt
CC1(C(=O)NS(=O)(=O)c2ccc(C#N)cc2)CCN1C(=O)c1cccc2ccccc12 (configuration not stated)	6.5	nt	-5.5	0.0	0.5	nt
Cc1ccc(NC(=O)CCNS(=O)(=O)c2ccc3c(c2)CCC(=O)N3)cc1F	6.1	22.8	-0.3	3.4	5.7	-1.1
CCc1nnc(NC(=O)c2ccc(C)o2)s1	-115.8	-47.2	-48.9	-44.4	-12.7	-4.1
Cc1ccc(S(=O)(=O)N2CC3C(=O)C[C@@H](c4ccccc4)N(S(=O)(=O)c4ccc(CCCOCCOCCNC(=O)OC(C)(C)C)cc4)C3CC2c2ccccc2)cc1 (some centres not stated)	-7.4	nt	nt	nt	16.2	nt
SMILES	HIF-2a block	aSyn 5UTR inh	TROY signal inh	TWEAK Fn14 block	TRAIL sens C8	HSP90 inh
COc1ccc2c(=O)c(-c3nc(C)cs3)coc2c1	-7.0	10.8	22.9	79.3*	66.4*	4.8
COc1ccc(CC(=O)Nc2cccc(-c3nnc(-c4ccc(C)cc4)o3)c2)cc1OC	-13.4	-38.3	64.2*	101.9*	90.1*	-1.1
COc1ccc(CC(C(=O)Nc2cccc(F)c2)c2nn[nH]n2)c(OC)c1 (configuration not stated)	6.2	-15.8	65.5*	51.5*	-10.1	3.4
O=C(Nc1nc(-c2ccc(S(=O)(=O)N3CCOCC3)cc2)cs1)c1ccccc1	-11.3	9.8	53.1*	85.4*	28.2	3.5
Cc1ccc(C)c(NC(=S)NC(NC(=O)N(C)C)C(Cl)(Cl)Cl)c1 (configuration not stated)	3.1	-2.7	-0.6	6.1	-7.4	3.6
O=C(CN(C1CCCCC1)S(=O)(=O)c1ccc(F)cc1)NCC1CCCO1 (configuration not stated)	21.9	nt	1.7	47.3	94.5*	nt
CCOC(=O)N1CCC(=NNC(=O)COc2ccc(OC)cc2)CC1	8.3	3.7	-7.5	95.9*	-12.4	-5.6
Cc1cccc(C)c1Cn1c(C)c(C(=O)NCc2ccccc2C(F)(F)F)sc1=O	1.6	nt	-19.3	-7.9	0.4	nt
COC(=O)C1CC23C=CCN4CCC5(c6ccccc6NC15C2C)C43 (configuration not stated)	28.8	93.8*	22.8	-8.8	-1.8	-0.2
CCN1CCN(CCCNC(=O)c2ccc3c(c2)NC(=O)/C(=C\c2cccc(C)c2)S3)CC1	7.6	-0.4	-36.5	-51.0	70.5*	-2.6
Cc1nc(NC(=O)c2ccc([N+](=O)[O-])cc2Cl)sc1C(=O)N(C)C	2.9	2.0	6.1	12.1	0.5	7.5
Cc1csc2ncnc(N3CCN(C(=S)Nc4ccc(C(F)(F)F)cc4)CC3)c12	20.5	?	48.3	50.8*	-13.0	7.4
CN(C)c1ccc(C=NN2C(=O)CSC2=S)c(Cl)c1	5.8	nt	-4.6	-9.1	1.8	nt
CCC(C)NC(=O)C1CCN(S(=O)(=O)c2cc([N+](=O)[O-])ccc2Cl)CC1 (configuration not stated)	-18.8	-22.8	-11.2	-9.0	-10.7	3.6
O=C1C(Cl)=C(Nc2ccc3cn[nH]c3c2)C(=O)c2ccccc21	94.5*	100.2*	-95.2	1.2	72.2*	6.9
CCOc1ccc(N2C(=O)CC(NCCc3ccc(S(N)(=O)=O)cc3)C2=O)cc1 (configuration not stated)	9.4	8.5	nt	108.2*	-11.5	3.2
CC1(C(=O)NS(=O)(=O)c2ccc(F)cc2F)CCN1C(=O)c1ccccc1 (configuration not stated)	4.9	nt	-2.9	-10.3	-14.4	nt
Nc1ccc(-c2nc3ccccc3s2)cn1	-213.5	-109.6	-53.5	4.2	23.8	-4.4
O=C(CSc1ncccc1-c1nc2ccccc2[nH]1)N1CCN(c2ccccc2F)CC1	-33.6	-49.4	57.4*	70.7*	15.3	6.5
COc1ccccc1NC(=O)c1oc2ccccc2c1C	-192.7	nt	-59.8	-38.9	-16.9	nt
